This note sets out measurements from PubChem BioAssay (Tox21).

Inconclusive results are not listed. Active and inactive are the calls of the source. Unless noted, calls follow the shape of the dose curve; as a rule, active = well fitted inhibition curve with a large enough effect in the repeat runs (not every such curve was filed as active); inconclusive = weak or mixed curves; inactive = flat fitted curve, though single readings scatter.
% is scaled to controls: 0 for no effect and ±100 for the full control effect.

Sequence of Thyrotropin-releasing hormone receptor (Homo sapiens) (P34981 whole entry, looked up): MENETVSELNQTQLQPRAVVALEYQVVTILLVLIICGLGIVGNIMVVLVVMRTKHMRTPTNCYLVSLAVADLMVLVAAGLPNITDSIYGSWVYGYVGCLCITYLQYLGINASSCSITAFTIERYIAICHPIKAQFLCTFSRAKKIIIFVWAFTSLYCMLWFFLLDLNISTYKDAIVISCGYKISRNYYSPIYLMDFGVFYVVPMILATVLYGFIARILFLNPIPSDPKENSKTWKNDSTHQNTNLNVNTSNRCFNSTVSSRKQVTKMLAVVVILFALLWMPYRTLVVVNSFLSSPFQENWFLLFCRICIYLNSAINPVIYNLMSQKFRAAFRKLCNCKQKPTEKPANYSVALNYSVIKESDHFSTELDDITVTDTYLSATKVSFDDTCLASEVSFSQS

System in the first experiment: not listed separately
As to the kind of experiment: qHTS assay to identify small molecule agonists of the TGF-beta/Smad signaling pathway (AID 1346859; active = well fitted activation curve with a large enough effect in the signal ratio in the repeat runs, not every such curve was filed as active; the % refers to the signal ratio). Conditions: SBE-bla HEK293T, TGF-beta/Smad beta-lactamase reporter, 5 h; series mostly up to 76.8 µM. The gist of the method:
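SBE-bla HEK293T cells plated overnight, then compound exposure for 5 h at 37 C. Beta-lactamase reporter read with LiveBLAzer B/G FRET substrate after 2 h at room temperature, fluorescence at 405 nm excitation, 460/530 nm emission.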
Regarding `Cc1ccccc1N=C(N)N=C(N)N`, the molecule was called inactive.

Take `FB(F)F`: the molecule was classed as inactive.

On to `CCCC(=O)O[C@]1(C(=O)CC)CC[C@H]2[C@@H]3CCC4=CC(=O)CC[C@]4(C)[C@H]3[C@@H](O)C[C@@]21C`, for which the outcome was inactive.

Turning to `CCO[Si](OCC)(OCC)c1ccccc1`, the molecule was called inactive.

`Cc1cccc(C)c1NC(=O)CC12CCCN1CCC2`: the result was inactive.

On to `O=S(=O)(O)c1cc(O)c(O)c(S(=O)(=O)O)c1`, for which the molecule was classed as inactive.

As for `CC(C)C1CCC(O)CC1` (stereo unspecified), the molecule was called inactive.

For `CC1=NN(c2cc(S(=O)(=O)O)ccc2Cl)C(=O)C1N=Nc1ccccc1` (stereo unspecified), the result was inactive.

With `CC12CCC(C(=O)C1=O)C2(C)C` (stereo unspecified), the molecule was classed as inactive.

For `C=CN1CCCCCC1=O`, the molecule was classed as inactive.

As for `CCCCCCCCCCCCCCCCCCO`, the call was inactive.

Take `CC(C)C(=O)OC(=O)C(C)C`: the call was inactive.

On to `[O-][n+]1cccc(CO)c1`, for which the outcome was inactive.

Take `CCCCCC(=O)OCCc1ccccc1`: the result was inactive.

For the molecule `CC(=O)NC(=O)c1ccccc1O`, the call was inactive.

As for `COc1cc(C(=O)OC(COCCC(C)C)CN2CCOCC2)cc(OC)c1OC` (stereo unspecified), the call was inactive.

As to `CO[Si](C)(OC)c1ccccc1`, the molecule was classed as inactive.

In the case of `C=COC(=O)C(C)(CC)CCC(C)C` (stereo unspecified), the molecule was called inactive.

As to `C=C[Si](OC(C)=O)(OC(C)=O)OC(C)=O`, the outcome was inactive.

Regarding `COc1c(N2CCNC(C)C2)c(F)cc2c(=O)c(C(=O)O)cn(C3CC3)c12` (stereo unspecified), the molecule was classed as inactive.

Turning to `CC1(C)OC[C@@H](COC(=O)CCc2ccc(OC[C@@H](O)CNCCNC(=O)N3CCOCC3)cc2)O1`, the molecule was classed as inactive.

As for `C=CC(C)(CCC=C(C)C)OC(=O)CC` (stereo unspecified), the result was inactive.

As for `c1ccc(Cc2ccccc2)cc1`, the outcome was inactive.

Regarding `CC(C)(C#N)Nc1nc(Cl)nc(NC2CC2)n1`, the outcome was inactive.

`C=C(C)C(=O)OCC1CCCO1` (stereo unspecified): the outcome was inactive.

As for `CC(=O)Nc1ccc(OCC(O)CNC(C)C)cc1` (stereo unspecified), the call was inactive.

On to `CN(C)[C@@H]1C(=O)C(C(=O)NCN2CCCC2)=C(O)[C@@]2(O)C(=O)C3=C(O)c4c(O)cccc4[C@@](C)(O)C3C[C@@H]12` (stereo partly specified), for which the molecule was called inactive.

`COc1cc(C(=O)NCc2ccc(OCCN(C)C)cc2)cc(OC)c1OC`: the result was inactive.

With `CCCC(C)C(=O)OCC` (stereo unspecified), the call was inactive.

With `CCCCOC(=O)CCC(C)=O`, the outcome was inactive.

Take `CC(C#N)(CCC(=O)O)N=NC(C)(C#N)CCC(=O)O` (stereo unspecified): the call was inactive.

For the molecule `O=S(=O)(O)c1cccc2ccccc12`, the call was inactive.

For the molecule `CN(C)C(=O)Oc1cccc([N+](C)(C)C)c1`, the result was inactive.

With `CC(=O)N[C@H]1[C@H]([C@H](O)[C@H](O)CO)OC(C(=O)O)=C[C@@H]1N=C(N)N`, the molecule was classed as inactive.

For `CCN[C@@H]1C[C@H](N)[C@@H](OC2OC(CN)=CCC2N)[C@H](O)[C@H]1O[C@H]1OC[C@](C)(O)[C@H](NC)[C@H]1O` (stereo partly specified), the activation was -2.06% [at 0.29 µM] (inactive).

As for `C=CC(=O)OCCCl`, the call was inactive.

For the molecule `CCCc1nn(C)c2c(=O)[nH]c(-c3cc(S(=O)(=O)N4CCN(C)CC4)ccc3OCC)nc12`, the call was inactive.

As to `C[N+]12CCC(CC1)C(OC(=O)C(O)(c1ccccc1)c1ccccc1)C2` (stereo unspecified), the molecule was classed as inactive.

The target in another experiment is Thyrotropin-releasing hormone receptor (Homo sapiens) (UniProt P34981). Nature of the experiment: qHTS assay to identify small molecule antagonists of the thyrotropin-releasing hormone receptor (TRHR) signaling pathway (AID 1346877). Conditions: TRHR-HEK293, TRH-induced calcium fluorescence, antagonist mode; series mostly up to 51.3 µM. The gist of the method:
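Following an 18 h incubation at 37 °C and a 2 h calcium dye load, TRHR-HEK293 cells were exposed to compound (5 min, room temperature) and challenged with TRH, 1 nM final.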
`Cc1ccccc1N=C(N)N=C(N)N`: the outcome was inactive.

With `FB(F)F`, the outcome was inactive.

In the case of `CCCC(=O)O[C@]1(C(=O)CC)CC[C@H]2[C@@H]3CCC4=CC(=O)CC[C@]4(C)[C@H]3[C@@H](O)C[C@@]21C`, the result was inactive.

In the case of `CCO[Si](OCC)(OCC)c1ccccc1`, the result was inactive.

For the molecule `Cc1cccc(C)c1NC(=O)CC12CCCN1CCC2`, the outcome was inactive.

As for `O=S(=O)(O)c1cc(O)c(O)c(S(=O)(=O)O)c1`, the result was inactive.

On to `CC(C)C1CCC(O)CC1` (stereo unspecified), for which the result was inactive.

Consider `CC1=NN(c2cc(S(=O)(=O)O)ccc2Cl)C(=O)C1N=Nc1ccccc1` (stereo unspecified), for which the result was inactive.

As for `CC12CCC(C(=O)C1=O)C2(C)C` (stereo unspecified), the result was inactive.

On to `C=CN1CCCCCC1=O`, for which the result was inactive.

For the molecule `CCCCCCCCCCCCCCCCCCO`, the result was inactive.

Take `CC(C)C(=O)OC(=O)C(C)C`: the outcome was inactive.

For `[O-][n+]1cccc(CO)c1`, the result was inactive.

With `CCCCCC(=O)OCCc1ccccc1`, the outcome was inactive.

As to `CC(=O)NC(=O)c1ccccc1O`, the outcome was inactive.

In the case of `COc1cc(C(=O)OC(COCCC(C)C)CN2CCOCC2)cc(OC)c1OC` (stereo unspecified), the result was inactive.

Turning to `CO[Si](C)(OC)c1ccccc1`, the result was inactive.

Regarding `C=COC(=O)C(C)(CC)CCC(C)C` (stereo unspecified), the outcome was inactive.

Regarding `C=C[Si](OC(C)=O)(OC(C)=O)OC(C)=O`, the outcome was inactive.

For `COc1c(N2CCNC(C)C2)c(F)cc2c(=O)c(C(=O)O)cn(C3CC3)c12` (stereo unspecified), the outcome was inactive.

Consider `CC1(C)OC[C@@H](COC(=O)CCc2ccc(OC[C@@H](O)CNCCNC(=O)N3CCOCC3)cc2)O1`, for which the result was inactive.

`C=CC(C)(CCC=C(C)C)OC(=O)CC` (stereo unspecified): the outcome was inactive.

Take `c1ccc(Cc2ccccc2)cc1`: the result was inactive.

For `CC(C)(C#N)Nc1nc(Cl)nc(NC2CC2)n1`, the outcome was inactive.

`C=C(C)C(=O)OCC1CCCO1` (stereo unspecified): the outcome was inactive.

With `CC(=O)Nc1ccc(OCC(O)CNC(C)C)cc1` (stereo unspecified), the result was inactive.

Turning to `CN(C)[C@@H]1C(=O)C(C(=O)NCN2CCCC2)=C(O)[C@@]2(O)C(=O)C3=C(O)c4c(O)cccc4[C@@](C)(O)C3C[C@@H]12` (stereo partly specified), the outcome was inactive.

For the molecule `COc1cc(C(=O)NCc2ccc(OCCN(C)C)cc2)cc(OC)c1OC`, the outcome was inactive.

In the case of `CCCC(C)C(=O)OCC` (stereo unspecified), the outcome was inactive.

As for `CCCCOC(=O)CCC(C)=O`, the outcome was inactive.

`CC(C#N)(CCC(=O)O)N=NC(C)(C#N)CCC(=O)O` (stereo unspecified): the result was inactive.

In the case of `O=S(=O)(O)c1cccc2ccccc12`, the outcome was inactive.

In the case of `CN(C)C(=O)Oc1cccc([N+](C)(C)C)c1`, the outcome was inactive.

Consider `CC(=O)N[C@H]1[C@H]([C@H](O)[C@H](O)CO)OC(C(=O)O)=C[C@@H]1N=C(N)N`, for which the outcome was inactive.

On to `CCN[C@@H]1C[C@H](N)[C@@H](OC2OC(CN)=CCC2N)[C@H](O)[C@H]1O[C@H]1OC[C@](C)(O)[C@H](NC)[C@H]1O` (stereo partly specified), for which the activity, negative = inhibition was 0.737% [at 0.194 µM] (inactive).

Take `C=CC(=O)OCCCl`: the outcome was inactive.

Consider `CCCc1nn(C)c2c(=O)[nH]c(-c3cc(S(=O)(=O)N4CCN(C)CC4)ccc3OCC)nc12`, for which the result was inactive.

For the molecule `C[N+]12CCC(CC1)C(OC(=O)C(O)(c1ccccc1)c1ccccc1)C2` (stereo unspecified), the result was inactive.
